Screens as filed in PubChem BioAssay.
IMPase cell inh: qHTS Assay for Identifying the Cell-Membrane Permeable IMPase Inhibitors | Inositol monophosphatase 1 (Rattus norvegicus), P97697 | CHO-M1 cells, IP1 accumulation, HTRF TR-FRET ratio | inhibition (IP1 accumulation), % at 46.1 µM | 120,000 tested, under 10 active | AID 901, 2007; active = well fitted curve in the direction sought with a large enough effect in the signal ratio, not every such curve was filed as active; inconclusive = small, poorly fitted or top-dose-only effect, or a change in a side signal; inactive = no such curve, though single readings can be large or run the other way; the % refers to the signal ratio;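 note: cells stimulated with carbachol in lithium chloride buffer; plate controls were DMSO basal wells for no effect and reference inhibitor wells for full effect; higher means more IMPase inhibition seen as more IP1 and lower FRET ratio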
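In this qHTS, compounds (final up to 46 uM) act on CHO-M1 cells that are then activated through the M1 receptor with carbachol, in pH 7.4 buffer containing 50 mM LiCl, for 30 min. IP1 accumulation is quantified by the IP-One immunoassay.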
HTT cytoprotect: qHTS Multiplex Assay to Identify Dual Action Probes in a Cell Model of Huntington: Cytoprotection (ATP); 230,000 compounds, 0.14% hits; AID 1471, 2008; PC12 HTT-Q103 induced, cytoprotection, ATP luminescence, 40 h; Potency, µM (top dose mostly 56.4 µM), without a hit: cytoprotection (ATP increase), most hits filed as activators; note: potency is the fitted concentration of half-maximal effect; % of control where 0% means no effect; nearly all actives have a fitted effect of over 45% in size
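Compounds were screened for protection of PC12 cells against cell death after tebufenozide induction (100 nM final) of mutant Huntingtin exon 1 (Q103) fused to GFP.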
ALDH1A1 inh: qHTS Assay for Inhibitors of Aldehyde Dehydrogenase 1 (ALDH1A1); Aldehyde dehydrogenase 1A1 (Homo sapiens), P00352; Purified ALDH1A1, NADH fluorescence, propionaldehyde substrate; Potency, µM (top dose mostly 75.3 µM), inactives show top-dose activity, negative = inhibition, usual class: inhibitors; 220,000 compounds, 7.3% hits; active = well fitted inhibition curve with a large enough effect, not every such curve was filed as active; inconclusive = small, poorly fitted or top-dose-only effect, or another doubt; inactive = no such curve, though single readings can be large or run the other way;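 note: potency is the fitted concentration of half-maximal effect; plate controls were no enzyme wells and a reference inhibitor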
Target sequence (P00352 whole entry, looked up): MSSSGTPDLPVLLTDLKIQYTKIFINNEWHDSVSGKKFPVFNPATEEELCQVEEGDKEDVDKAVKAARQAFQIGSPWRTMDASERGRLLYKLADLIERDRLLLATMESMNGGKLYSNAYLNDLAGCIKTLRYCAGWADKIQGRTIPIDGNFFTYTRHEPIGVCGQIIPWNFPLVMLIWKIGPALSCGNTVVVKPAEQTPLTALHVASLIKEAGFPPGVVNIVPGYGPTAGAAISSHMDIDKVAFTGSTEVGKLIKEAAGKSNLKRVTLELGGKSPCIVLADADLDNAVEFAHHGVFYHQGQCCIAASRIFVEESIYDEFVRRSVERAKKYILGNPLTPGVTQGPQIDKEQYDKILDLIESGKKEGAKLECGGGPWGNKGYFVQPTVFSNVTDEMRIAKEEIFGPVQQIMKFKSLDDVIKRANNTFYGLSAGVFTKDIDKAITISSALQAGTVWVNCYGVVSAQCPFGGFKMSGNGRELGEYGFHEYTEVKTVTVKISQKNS
HTT aggregate: qHTS Multiplex Assay to Identify Dual Action Probes in a Cell Model of Huntington: Aggregate Formation (GFP); PC12 HttQ103-GFP aggregates, Acumen cytometry, 40 h; Potency, µM (highest dose often 46.1 µM), for the others: top-dose activity change, negative = inhibition, usual class: inhibitors; 220,000 compounds, 1.1% hits; AID 1688, 2009; note: potency is the fitted concentration of half-maximal effect; % is set by controls: 0 for no effect and ±100 for the full control effect; nearly all actives have a fitted effect of over 60% in size
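Using laser scanning cytometry, GFP-positive aggregates were counted after lysis of PC12 cells induced with 100 nM tebufenozide to express HTT exon 1 Q103–GFP. Compounds were tested in titration.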
HPGD inh: qHTS Assay for Inhibitors of HPGD (15-Hydroxyprostaglandin Dehydrogenase). 15-hydroxyprostaglandin dehydrogenase [NAD(+)] (Homo sapiens), P15428. purified HPGD, NADH fluorescence kinetic, PGE2 substrate. Potency, µM, for the others: at the top dose activity change, negative = inhibition, hits mostly inhibitors. 150,000 compounds, 4.3% hits; active = well fitted inhibition curve with a large enough effect, not every such curve was filed as active; inconclusive = small, poorly fitted or top-dose-only effect, or another doubt; inactive = no such curve, though single readings can be large or run the other way; note: potency is the fitted concentration of half-maximal effect; % is set by controls: 0 for no effect and ±100 for the full control effect
Target sequence (P15428 whole entry, looked up): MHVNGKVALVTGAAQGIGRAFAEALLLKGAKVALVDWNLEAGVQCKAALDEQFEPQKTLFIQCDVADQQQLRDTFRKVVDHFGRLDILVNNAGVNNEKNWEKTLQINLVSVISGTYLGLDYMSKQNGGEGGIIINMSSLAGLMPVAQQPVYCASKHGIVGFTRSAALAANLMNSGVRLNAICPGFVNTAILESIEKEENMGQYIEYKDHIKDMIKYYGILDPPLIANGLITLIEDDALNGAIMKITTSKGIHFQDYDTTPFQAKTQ
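NADH formation kinetics: reaction with 30 uM PGE2 and 1 mM NAD+ (final), 20 nM enzyme, Tris-HCl pH 8 with Tween 20, after 15 min compound preincubation at room temperature. Fluorescence change, last versus first of five reads.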
IMPase Li inh: qHTS Assay for Identifying the Cell-Membrane Permeable IMPase Inhibitors: Potentiation with Lithium. CHO-M1 cells, IP1 TR-FRET (IP-One), carbachol + lithium. Potency, µM (series often up to 59.4 µM), for inactives: at the top dose activity, negative = IMPase inhibition, usual class: inhibitors. 210,000 compounds, 0.35% hits. AID 1457, 2008;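 note: IP1 builds up when IMPase is blocked and the TR-FRET signal falls; potency is the fitted concentration of half-maximal effect; plate controls were basal vehicle for no effect and high inhibitor control for full effect; nearly all actives have a fitted effect of over 50% in size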
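Steps: plate 2000 CHO-M1 cells per well and culture 16–30 h; add compound and lithium; incubate 30 min, 37C; add d2-IP1 tracer and Eu cryptate anti-IP1 antibody in lysis buffer; read after 10 min at room temperature.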
Numbers without * were called inactive; ? = inconclusive; . = not tested or not shown; ! = not confirmed by another sample; [ ] = another dose, or the depositor's remark. Shown are actives, neighbours in structure and some others; about 9.4% of the full set was active somewhere. Unless noted, calls come from the whole dose curve; as a rule, active = well fitted curve in the direction sought with a large enough effect; inconclusive = small, poorly fitted or top-dose-only effect, or another doubt; inactive = no such curve, though single readings can be large; an effect the other way counts as inactive or inconclusive.

SMILES	IMPase cell inh	HTT cytoprotect	ALDH1A1 inh	HTT aggregate	HPGD inh	IMPase Li inh
Cc1nc(NCCc2ccc(F)cc2)c(C#N)c(C)c1[N+](=O)[O-]	-7	-15%[10 µM]	?	18%	-9%	13%
COc1ccccc1C1CCN(c2ccc([N+](=O)[O-])c(OC)c2)CC1	.	?	1%	1%[9.22 µM]	.	.
Cc1nn2c(=O)c3c4c(sc3nc2n1-c1ccccc1)COC(C)(C)C4	.	-9%[10 µM]	.	-5%[9.22 µM]	.	.
N#Cc1ccc(CN2CC3(CCN(C(=O)c4cc(C(F)(F)F)cc(C(F)(F)F)c4)CC3)C2)cc1	.	-32%	8%	.	-7%	9%
O=C(CN1CCCc2ccccc21)Nc1ccc(F)cc1[N+](=O)[O-]	.	-19%	15%	-2%	.	24%
Cc1cccc(NC2=C(NCCO)C(=O)c3ccccc3C2=O)c1	.	23%[10 µM]	25µM*	-32%	-6%	26%
O=c1cc(-c2ccc(O)cc2)oc2ccccc12	.	-61%	-5%	-14%	.	4%
COc1ccc(C2Sc3nncn3N2Cc2ccc(C#N)cc2)cc1 (stereo not drawn)	-11	-5%	10µM*	23%	-7%	-7%[38.3 µM]
O=C(Oc1ccccc1)N1CCC2(CCCN(c3ccccn3)C2)CC1	.	16%	?	.	-25%	28%
COc1cc(OC)cc(C(=O)NC(=S)NNC(=O)c2cnccn2)c1	12	25%[10 µM]	40µM*	-11%	-26%	13%
C[C@@H](C(=O)Nc1ccc2ccccc2c1)[C@H]1C[C@]1(C)[C@H](NC(=O)Oc1ccc(F)cc1)c1ccccc1	.	-5%	?	.	-7%	-1%
O=C(CSc1nnc(-c2ccco2)n1-c1ccccc1)N1CCN(C(=O)c2ccco2)CC1	-2	10%[10 µM]	?	1%	-18%	8%[38.3 µM]
Cc1ccc(/C=C2/NC(=O)N(c3ccccc3)C2=O)o1	1	-48%	10µM*	-9%	-21%	8%[38.3 µM]
COc1ccc(OCC(=O)Nc2cccc(-c3nc4ccccc4o3)c2)cc1	-1	-34%[10 µM]	?	0%	?	-3%[38.3 µM]
CCCCCCN(C(=O)CCCCCN1C(=O)NC(c2ccc3ccccc3c2)C(C(=O)OCc2ccccc2)=C1C)C(C(=O)NCCCC)c1ccc(OCC(=O)OC)c(C(=O)OC)c1 (stereo not drawn)	.	-8%	-8%	.	-12%	4%
O=[N+]([O-])c1cc(Br)c(O)c(/C=N/Nc2nnnn2-c2cccc3ccccc23)c1	2	5%	18µM*	?	?	21%[38.3 µM]
COc1ccc(N/N=C(/C(N)=O)C2=NC(C)(C)Cc3ccccc32)cc1	.	-8%[10 µM]	-16%	10µM*	-21%	13%
O=C(CCN1CCN(CC(=O)Nc2ccccc2F)CC1)Nc1ccccc1F	-2	-5%	?	7%	-1%	-4%[38.3 µM]
COCCOC(=O)c1c(C)oc2ccc(NS(=O)(=O)c3ccc(C)cc3)cc12	.	-1%[10 µM]	.	7%[9.22 µM]	.	.
O=c1c(-c2ccccc2)nc2cnc(N3CCNCC3)nc2n1Cc1cccs1	.	3%	?	.	?	13%
COC(=O)c1cc(=O)n(Cc2ccc3c(c2)OCO3)c(=Nc2ccccc2)s1	7	0%	0.63µM*	?	-21%	27%[38.3 µM]
C/C(=N\NC(=O)C(C)Oc1ccc([N+](=O)[O-])cc1)c1ccccn1 (stereo not drawn)	2	-71%	-2%	10µM*	-3%	13%[38.3 µM]
CCN(CC)S(=O)(=O)c1ccc(N2CCOCC2)c(NS(=O)(=O)c2ccc(C(C)C)cc2)c1	.	-2%[10 µM]	-2%	17%	-4%	7%
N#Cc1ccccc1CSC1=NCCS1	.	2%[10 µM]	?	-16%[9.22 µM]	.	4%
Cc1ccc(NC(=O)CSc2nnc(-c3ccco3)c(-c3ccco3)n2)cc1	1	-21%	3.2µM*	20%	11µM*	-14%[38.3 µM]
SMILES	IMPase cell inh	HTT cytoprotect	ALDH1A1 inh	HTT aggregate	HPGD inh	IMPase Li inh
CCN1C(C)=C(C(=O)OC)C(c2ccccc2)N2C(=O)[C@@]3(C(=O)OC)O[C@@]12C1C(=O)CCCC13 (stereo partly drawn)	.	1%[10 µM]	-1%[13.5 µM]	.	.	.
COCCNC(=O)c1ccc2ccccc2n1	1	3%	?	2%	22µM*	3%[38.3 µM]
CC(C)C(NC(=O)CSc1ccc(Cl)cc1)C(C)C	2	-9%	-1%	-12%	13µM*	3%[38.3 µM]
Nc1ccc(C(=O)NCC(=O)O)cc1	4[20.6 µM]	3.2µM*!	1%	-10%[20.6 µM]	-12%	12%
Oc1ccc(CN2CCN(Cc3ccccc3)CC2)c2cccnc12	6	-4%	1%	3%	-19%	2%[38.3 µM]
O=C(CSc1nnc(-c2ccco2)c(-c2ccco2)n1)Nc1ccccc1	4	-30%	2µM*	32%	25µM*	5%[38.3 µM]
NC1=C(O)C(=O)[C@H](c2c[nH]c3ccc(OCc4ccccc4)cc23)O1	.	-20%[10 µM]	-6%[13.5 µM]	.	-7%	0%
Cc1oc(-c2cccc(F)c2)nc1CN1CCCCC1CCn1cccn1 (stereo not drawn)	.	-16%[10 µM]	?	-16%[9.22 µM]	.	11%
CCOC(=O)C(C(C)=O)c1c(Br)c(O)c(O)c2c(C(=O)c3ccc(C)cc3)coc12 (stereo not drawn)	12	-74%[0.074 µM]	-3%	?	7.9µM*	26%[38.3 µM]
O=C(NC1CC2CCC(C1)N2Cc1nnnn1Cc1ccco1)NC12CC3CC(CC(C3)C1)C2 (stereo not drawn)	-2	-7%[10 µM]	7.9µM*	-5%	21%	21%[38.3 µM]
COc1ccccc1/C=C/C(=O)NCc1cccnc1	.	-23%	1%	25%	.	-8%
CC(=O)Nc1ccc(S(=O)(=O)NC2=C(N3CCN(c4ccc(F)cc4)CC3)C(=O)c3ccccc3C2=O)cc1	22	-87%	7.1µM*	?	-23%	54%[38.3 µM]
O=C1NC(=Nc2ccc(Cl)cc2)/C(=C/c2ccco2)S1	.	-17%[10 µM]	?	12%	-12%	0%
CCCCCC(=O)N1CCN(CCN=CC2=C(O)CC(c3ccc(OC)c(OC)c3)CC2=O)CC1 (stereo not drawn)	4	-14%[0.074 µM]	22µM*	-4%	-3%	40%[38.3 µM]
COc1cc(OC)cc(C(=O)N2CCCc3ccccc32)c1	?	-18%	-15%	11%	-8%	.
COC(=O)c1cccc(C23CC4(C2)[C@H](CN(C)[C@@H]4c2ccccc2)C3c2ccc(Cl)nc2)c1 (stereo partly drawn)	.	-19%	-5%	.	-7%	14%
COc1cc(-c2cc(=O)c3ccccc3o2)ccc1O	-3	-24%[1.9 µM]	-4%	7%	35µM*	4%
COc1ccc(C(=O)Oc2cc(/C=N/NS(=O)(=O)c3ccccc3)ccc2OC)cc1	3	-8%	3.2µM*	-5%	-22%	38%[38.3 µM]
NNC(=O)c1sc2cc(C(F)(F)F)cnc2c1-c1ccccn1	.	-6%[10 µM]	7.1µM*	1%[9.22 µM]	.	-2%
CCOCCCNC(=O)C(c1ccc(OC)cc1)N(Cc1ccc2c(c1)OCO2)C(=O)c1ccccc1O (stereo not drawn)	.	8%	2µM*	12%	.	6%
NC[C@@H](O)CSCc1ccc(Cl)cc1	.	-4%[10 µM]	5%[13.5 µM]	.	-5%	-7%
CCCCNC(=O)C(c1ccc(OCC(=O)OC)c(C(=O)OC)c1)N(CCC1=CCCCC1)C(=O)CCCCCN1C(=O)NC(c2ccc(-c3ccccc3)cc2)C(C(=O)OCc2ccccc2)=C1C (stereo not drawn)	.	-14%	6%	.	-6%	-4%
COc1ccc(/C=N\N=C2/SC(CC(=O)O)C(=O)N2c2ccc(O)cc2)cc1 (stereo not drawn)	0	1%	3%	2%	.	.
COc1ccc(CNC(=O)CN(Cc2ccccc2)S(=O)(=O)c2ccc(Cl)cc2)cc1	-1	-19%	?	?	-14%	43%[38.3 µM]
